# How the values were obtained:
# Settings in all cases: concentration: 1 μM, replicates: in singlicate; n = 1
# HASPIN = test system: T1, HASPIN
# T1 construct: gene GSG2
# HCK = test system: HCK
# HIPK1 = test system: HIPK1
# HIPK2 = test system: HIPK2
# HIPK3 = test system: HIPK3
# HIPK4 = test system: HIPK4
# HPK1 = test system: HPK1
# HUNK = test system: HUNK
# ICK = test system: ICK
# IGF1R = test system: IGF1R
# IKK-alpha = test system: T2, IKK-alpha
# T2 construct: gene CHUK
# IKK-beta = test system: T3, IKK-beta
# T3 construct: gene IKBKB
# IKK-epsilon = test system: T4, IKK-epsilon
# T4 construct: gene IKBKE
# INSRR = test system: INSRR
# INSR = test system: INSR
# IRAK1 = test system: IRAK1
# IRAK3 = test system: IRAK3
# IRAK4 = test system: IRAK4
# ITK = test system: ITK
# [1] = test system: JAK1(JH1domain-catalytic)
# 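Note: KINOMEscan kinase panel screen.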
SMILES,%Inh (HASPIN) [%],%Inh (HCK) [%],%Inh (HIPK1) [%],%Inh (HIPK2) [%],%Inh (HIPK3) [%],%Inh (HIPK4) [%],%Inh (HPK1) [%],%Inh (HUNK) [%],%Inh (ICK) [%],%Inh (IGF1R) [%],%Inh (IKK-alpha) [%],%Inh (IKK-beta) [%],%Inh (IKK-epsilon) [%],%Inh (INSRR) [%],%Inh (INSR) [%],%Inh (IRAK1) [%],%Inh (IRAK3) [%],%Inh (IRAK4) [%],%Inh (ITK) [%],%Inh [1] [%]
Cc1cccc(Nc2nc(N[C@H]3CCCC[C@H]3N)ncc2C(N)=O)c1.Cl [GSK986310],18,0,0,0,21,0,79,0,16,0,0,11,34,8,26,88,17,86,29,77
c1ccc(Oc2ccc(Nc3ccnc4cc(-c5ccc(CN6CCCCC6)o5)ccc34)cc2)nc1 [GW567143],6,79,0,0,8,0,20,0,0,15,12,8,0,5,10,24,0,6,10,0
COC(=O)Nc1nc2ccc(Oc3ccc(NC(=O)Nc4cc(C(F)(F)F)ccc4F)cc3)cc2[nH]1.Cl [GW654607],12,51,8,0,10,92,57,8,11,2,72,36,17,0,0,21,6,3,0,69
Cl.N#CCc1ccc(Nc2nccc(Nc3ccc(Oc4ccccc4)cc3)n2)cc1 [GW639905],0,94.7,0,0,14,0,36,0,0,0,39,45,14,4,0,42,62,32,0,57
N#Cc1cnc2cc(-c3cnc(CNCCN4CCOCC4)s3)ccc2c1Nc1ccc(Oc2ccccc2)cc1 [GW664114],0,99,0,0,17,0,89,12,0,17,29,23,43,0,7,49,0,37,21,10
CN1CCN(Cc2ccc(NC(=O)Nc3ccc(N(C)c4ccnc(Nc5ccc(CS(C)(=O)=O)cc5)n4)cc3)cc2)CC1.Cl [GW827654],19,47,83,82,91.9,90.9,99.6,0,71,0,29,22,28,0,42,44,66,15,28,61
Cc1ccc(O)cc1Nc1ccnc2ccc(C(C)(C)C)cc12 [GW856805],44,93.8,20,0,28,0,0,0,37,0,52,45,6,18,16,13,0,0,0,2
CCNc1nccc(-c2c(-c3ccc(F)cc3)ncn2C2CCN(C)CC2)n1,0,0,39,70,66,0,0,0,0,0,0,0,0,100,0,0,21,0,0,0
CN(c1ccc(NC(=O)N2CCN(CCCN3CCOCC3)CC2)cc1)c1ccnc(Nc2ccc(CS(C)(=O)=O)cc2)n1.Cl [GW830899],0,12,45,0,0,20,47,0,95.9,1,0,0,0,0,0,0,50,0,0,0
Cn1cc(-c2ccc3c(c2)CCN3C(=O)Cc2cc(F)cc(C(F)(F)F)c2)c2c(N)ncnc21 [GSK2635225],9,0,16,0,17,13,31,9,0,30,0,0,75,0,31,8,0,0,5,9
Cl.Cl.NC(CNC(=O)c1cc(Br)c(-c2ccnc3[nH]ccc23)s1)c1ccccc1 (centres unmarked) [GSK1322949],92.6,0,65,68,73,97.3,69,0,0,0,73,69,18,0,9,90.4,55,11,31,24
Cl.Cl.NCC(NC(=O)c1cc(-c2cccnc2)c(-c2ccnc3[nH]ccc23)s1)c1ccccc1 (centres unmarked) [GSK1323434],96.4,0,69,67,86,64,59,0,4,0,14,54,21,0,0,76,1,8,10,15
Cc1ccc(NC(=O)c2ccc(Cl)c(Cl)c2)cc1-c1ccc(C(=O)Nc2ccncc2)cc1 [GSK1398460],0,9,0,0,17,0,40,25,0,19,0,10,24,0,0,0,3,7,10,9
Fc1cc(Cl)ccc1Nc1ccnc2cc(-c3ccc(CN4CCOCC4)o3)ccc12 [GW560109],0,96.7,0,0,26,0,27,62,0,12,43,37,0,5,0,33,27,31,1,0
Cc1ccc(NC(=O)c2ccnc(N3CCCCC3)c2)cc1-c1ccc(C(=O)NCC2CC2)cc1 [GW775610],0,0,11,9,0,0,24,0,25,0,0,0,0,0,0,0,0,0,51,52
CNc1nccc(-c2ccc3c(N)n[nH]c3c2)n1 [GSK2206003],93,0,34,0,37,42,55,0,0,22,90,81,17,0,11,49,49,0,24,0

# From paper PMC5540273 (PLoS ONE, 2017)
